Results taken from PubChem BioAssay (Tox21).
Inconclusive results are not listed. Calls of active or inactive are those of the source. Unless noted, calls follow the shape of the full dose curve.

Columns and labels:
[1] = Nuclear factor erythroid 2-related factor 2/antioxidant responsive element (Nrf2/ARE) small molecule agonists: qHTS cell viability counter screen in human keratinocytes (AID 1919968; active = well fitted curve in the direction sought with a large enough effect in the repeat runs; an effect the other way counts as inactive or inconclusive; also: nearly all actives have a fitted effect of over 55% in size)
In short: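 Seed 1,500 KeratinoSens cells per well, then incubate 5 h at 37 C/5% CO2. Add compounds in DMSO and incubate 23 h. Add CellTiter-Fluor, wait 1 h and read fluorescence.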

[2] = Nuclear factor erythroid 2-related factor 2/antioxidant responsive element (Nrf2/ARE) small molecule agonists: luciferase reporter gene qHTS assay in human keratinocytes (AID 1919969); also: nearly all actives have a fitted effect of over 35% in size
[3] = biological target: Gonadotropin-releasing hormone receptor (Homo sapiens) (UniProt P30968); assay: Human gonadotropin-releasing hormone receptor (GnRHR) small molecule agonists, calcium flux assay in GnRHR-HEK293 cells (AID 1920063); also: nearly all actives have a fitted effect of over 35% in size
In short: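 Cells: HEK293 stably expressing human GnRHR. Steps: overnight (18 h) culture, 1 h calcium dye loading at 37 C, compound addition, kinetic fluorescence read at 480/540 nm. Each compound tested at 15 concentrations in triplicate.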

[4] = biological target: KiSS-1 receptor (Homo sapiens) (UniProt Q969F8); assay: Human kisspeptin (KISS1R) small molecule agonists, calcium flux assay in KISS1R-HEK293 cells (AID 1920064; active = well fitted curve in the direction sought with a large enough effect in the repeat runs; an effect the other way counts as inactive or inconclusive)
In short: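 Cells plated and incubated 18 h; dye added, 1 h at 37 C; compounds in DMSO pinned in; signal read at 480/540 nm every second for 3 min. Each compound tested at 15 concentrations in triplicate.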

[5] = G protein-coupled receptor (GPCR) small molecule agonists, calcium flux assay: HEK293 wild type cell line counter screen (AID 1920065)
In short: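 Counter-screen of the Tox21 10K library for non-specific calcium release: dye-loaded cells received compounds in DMSO and were monitored by kinetic fluorescence (480/540 nm, 3 min). Fifteen concentrations, run in triplicate.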

[6] = p53 small molecule agonists, cell-based qHTS assay with human liver microsomes (AID 1963577);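 also: p53 response element beta-lactamase reporter cells with liver microsomes plus NADPH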
In short: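 In this qHTS, p53 response-element beta-lactamase cells receive test compound together with a microsome/NADPH activating system (0.5 mg/mL final each) and are incubated 16 h at 37 C before LiveBLAzer fluorescence detection.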

[7] = p53 small molecule agonists, cell-based qHTS assay with rat liver microsomes (AID 1963578)
In short: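 Agonist mode in p53RE-bla reporter cells, with compounds co-incubated 16 h at 37 C alongside 0.5 mg/mL rat liver microsomes and 0.5 mg/mL NADPH (final), followed by a 2 h LiveBLAzer detection step.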

[8] = p53 small molecule agonists, cell-based qHTS assay with human liver microsomes: qHTS cell viability counter screen (AID 1963579); also: nearly all actives have a fitted effect of over 45% in size
In short: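 Metabolically activated exposure: compounds, human liver microsomes and NADPH (0.5 mg/mL final apiece) were added to p53RE-bla cells seeded 5 h earlier, left 16 h at 37 C, and then assessed for viability by CellTiter-Glo luminescence.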

[9] = p53 small molecule agonists, cell-based qHTS assay with rat liver microsomes: qHTS cell viability counter screen (AID 1963580); also: nearly all actives have a fitted effect of over 45% in size
In short: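 Viability is assessed in parallel with the p53 reporter read: HCT-116 p53RE-bla cells receive compounds plus rat microsomes and NADPH (0.5 mg/mL final apiece), incubate 16 h at 37 C, and then CellTiter-Glo luminescence is recorded.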

[10] = p53 small molecule agonists, cell-based qHTS assay: qHTS cell viability counter screen (AID 1963581); also: nearly all actives have a fitted effect of over 45% in size
In short: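 Cells: HCT-116 with p53 response element-driven beta-lactamase. Treatment: 16 h, 37 C, compounds in DMSO. Read: CellTiter-Glo luminescence after 30 min RT.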

[11] = p53 small molecule agonists, cell-based qHTS assay (AID 1963582; active = well fitted activation curve with a large enough effect in the signal ratio in the repeat runs, not every such curve was filed as active; the % refers to the signal ratio)
In short: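 Quantitative HTS in p53RE-bla cells: after a 5 h settling period, compounds delivered in DMSO were left on cells for 16 h at 37 C, and reporter induction was measured as fluorescence following 2 h substrate loading.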

[12] = biological target: Beta-2 adrenergic receptor (Homo sapiens) (UniProt P07550); assay: Adrenergic beta2 receptor (ADRB2) small molecule antagonists, cell-based qHTS assay (AID 1963592); also: series mostly up to about 92 µM; nearly all actives have a fitted effect of over 50% in size
In short: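 Cells (CHO, stable ADRB2 overexpression) incubated 18-20hr at 37C; compounds added from DMSO; agonist mix (1nM isoproterenol, 100uM IBMX, 25uM Ro-20-1724) added; 0.5hr RT; d2-cAMP and anti-cAMP-cryptate added; 1hr RT; 665/615 nm read.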

[13] = biological target: Beta-2 adrenergic receptor (Homo sapiens) (UniProt P07550); assay: Adrenergic beta2 receptor (ADRB2) small molecule agonists, cell-based qHTS assay (AID 1963593);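 also: CHO cells stably overexpressing human ADRB2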
In short: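 CHO cells stably over-expressing ADRB2 were plated overnight at 37C, then dosed with compounds plus a stimulation mix containing 100uM IBMX and 25uM Ro-20-1724 for 0.5hr at room temperature. cAMP was measured by HTRF competition, 1hr.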

[14] = biological target: D(2) dopamine receptor (Homo sapiens) (UniProt P14416); assay: Dopamine D2 receptor (DRD2) small molecule agonists, cell-based qHTS assay (AID 1963594); also: nearly all actives have a fitted effect of over 35% in size
In short: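 HEK293 cells stably expressing human DRD2, pre-treated with PDE inhibitor Ro20-1724 (0.1 mM final) and compound 10 min at room temperature, then stimulated with NKH477 (200nM […]) for 30 min. cAMP read by HTRF (665/620 nm).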

[15] = biological target: D(2) dopamine receptor (Homo sapiens) (UniProt P14416); assay: Dopamine D2 receptor (DRD2) small molecule antagonists, cell-based qHTS assay (AID 1963595; active = well fitted inhibition curve with a large enough effect in the signal ratio in the repeat runs, with a control signal flat; the % refers to the signal ratio)
In short: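 DRD2-HEK293; 0.1 mM Ro20-1724; cpd 10 min RT; NKH477 200 nM + quinpirole 12 nM, 30 min RT; HTRF cAMP (cAMP-d2/anti-cAMP cryptate), 665/620 nm ratio after 1 h.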

[16] = cAMP Responsive Elements (CRE) small molecule antagonists, cell-based qHTS assay (AID 1963591; active = well fitted inhibition curve with a large enough effect in the signal ratio in the repeat runs, not every such curve was filed as active; the % refers to the signal ratio)
In short: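 Antagonist mode: test compounds are co-incubated with the adenylyl cyclase activator NKH477 (0.25 uM final) on CRE-bla HEK293T cells for 3 h at 37 °C, followed by LiveBLAzer substrate loading.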

[17] = cAMP Responsive Elements (CRE) small molecule agonists, cell-based qHTS assay (AID 1963590)
In short: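 Agonist mode qHTS in CRE-bla HEK 293T cells: compounds dosed from DMSO for 3 h at 37 C/5% CO2, followed by LiveBLAzer B/G FRET substrate for 2 h at room temperature.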

Measured: Potency

Chain of KiSS-1 receptor (Homo sapiens) (Q969F8 whole entry, looked up): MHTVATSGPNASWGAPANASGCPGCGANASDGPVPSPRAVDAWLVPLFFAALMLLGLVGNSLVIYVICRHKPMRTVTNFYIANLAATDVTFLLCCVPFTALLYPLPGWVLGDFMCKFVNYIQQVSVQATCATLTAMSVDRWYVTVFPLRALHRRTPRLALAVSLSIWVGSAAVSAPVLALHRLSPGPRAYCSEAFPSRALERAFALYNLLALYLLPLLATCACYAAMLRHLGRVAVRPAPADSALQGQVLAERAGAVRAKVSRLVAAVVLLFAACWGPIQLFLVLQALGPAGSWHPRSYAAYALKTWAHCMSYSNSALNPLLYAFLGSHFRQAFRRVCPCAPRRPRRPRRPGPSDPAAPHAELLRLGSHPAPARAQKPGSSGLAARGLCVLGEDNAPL
Chain of D(2) dopamine receptor (Homo sapiens) (P14416 whole entry, looked up): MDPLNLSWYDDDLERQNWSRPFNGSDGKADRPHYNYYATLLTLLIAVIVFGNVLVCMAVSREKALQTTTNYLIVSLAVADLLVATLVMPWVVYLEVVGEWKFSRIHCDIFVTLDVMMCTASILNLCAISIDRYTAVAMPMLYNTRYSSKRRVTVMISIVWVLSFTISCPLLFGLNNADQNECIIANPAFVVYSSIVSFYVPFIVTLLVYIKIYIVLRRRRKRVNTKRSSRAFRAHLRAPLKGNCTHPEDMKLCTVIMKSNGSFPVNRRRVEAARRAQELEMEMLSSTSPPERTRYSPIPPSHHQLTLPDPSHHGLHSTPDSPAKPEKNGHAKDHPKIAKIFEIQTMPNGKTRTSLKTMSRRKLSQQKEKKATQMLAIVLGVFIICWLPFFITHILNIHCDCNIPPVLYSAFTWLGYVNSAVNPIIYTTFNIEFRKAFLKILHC
Chain of Gonadotropin-releasing hormone receptor (Homo sapiens) (P30968 whole entry, looked up): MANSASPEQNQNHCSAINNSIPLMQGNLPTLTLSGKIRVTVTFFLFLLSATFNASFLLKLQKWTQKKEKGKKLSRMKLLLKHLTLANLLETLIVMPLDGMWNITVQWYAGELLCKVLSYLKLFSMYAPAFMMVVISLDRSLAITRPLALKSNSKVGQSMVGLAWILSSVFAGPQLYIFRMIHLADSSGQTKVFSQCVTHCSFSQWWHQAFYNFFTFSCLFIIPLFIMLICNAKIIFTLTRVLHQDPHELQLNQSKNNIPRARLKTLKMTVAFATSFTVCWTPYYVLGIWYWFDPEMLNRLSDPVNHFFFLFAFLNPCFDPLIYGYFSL
Chain of Beta-2 adrenergic receptor (Homo sapiens) (P07550 whole entry, looked up): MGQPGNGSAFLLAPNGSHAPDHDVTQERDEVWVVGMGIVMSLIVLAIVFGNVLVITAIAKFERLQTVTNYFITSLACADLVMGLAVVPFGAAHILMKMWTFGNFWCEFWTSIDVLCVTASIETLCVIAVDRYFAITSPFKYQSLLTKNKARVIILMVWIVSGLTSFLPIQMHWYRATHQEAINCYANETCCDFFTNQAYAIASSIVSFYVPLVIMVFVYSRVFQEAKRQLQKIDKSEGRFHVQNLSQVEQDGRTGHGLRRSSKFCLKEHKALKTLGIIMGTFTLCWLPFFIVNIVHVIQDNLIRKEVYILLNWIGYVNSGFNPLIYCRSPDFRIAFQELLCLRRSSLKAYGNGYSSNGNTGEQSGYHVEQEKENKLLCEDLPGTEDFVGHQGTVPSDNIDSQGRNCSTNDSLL

CC(=O)OCC(=O)[C@@]1(OC(C)=O)[C@@H](C)C[C@H]2[C@@H]3C[C@H](F)C4=CC(=O)C=C[C@]4(C)[C@@]3(F)[C@@H](O)C[C@@]21C
not listed: [16] | [17]
inactive: all other assays above

COc1cc2c3cc1Oc1cc(ccc1O)C[C@@H]1c4c(cc(OC)c(O)c4Oc4ccc(cc4)C[C@@H]3N(C)CC2)CC[N+]1(C)C
not listed: [17]
inactive: all other assays above

O=NN(CCCl)C(=O)NC1CCCCC1
not listed: [14] | [16]
inactive: all other assays above

C[N+](C)(C)CC(O)CC(=O)[O-] (stereo not given)
not listed: [12]
inactive: all other assays above

CCCCOc1ccc(OCCCN2CCOCC2)cc1
not listed: [14] | [16]
inactive: all other assays above

COCCOC(=O)C1=C(C)NC(C)=C(C(=O)OC(C)C)C1c1cccc([N+](=O)[O-])c1 (stereo not given)
not listed: [13] | [14] | [15] | [16] | [17]
inactive: all other assays above

Cc1ncc([N+](=O)[O-])n1CC(C)O (stereo not given)
not listed: [16]
inactive: all other assays above

C1CCN2C[C@@H]3C[C@@H](CN4CCCC[C@@H]34)[C@H]2C1
not listed: [13] | [16]
inactive: all other assays above
